FBPA coupling cs – coupling enzyme interference in Giardia aldolase counter-screen; coupling enzyme system counterscreen, AmpLite Red fluorescence; activity change, negative = inhibition, % at 58.2 µM, hits read low; hit rate 0.67% among 290,000; AID 2472; in the data active = activity change below about -30%; also: % is scaled to controls: 0 for no effect and ±100 for the full control effect
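Compounds tested against the coupling enzymes alone at 57.5 uM final; readout was AmpLite Red fluorescence (525/598 nm) after 20 min at RT.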
EPAC1 antagonist – EPAC1 (human) antagonism; O95398; AID 720709; hit rate 0.14% among 360,000; EPAC1 GEF assay, Rap1b-BODIPY-GDP exchange fluorescence; Potency, µM (series often up to 115 µM), for the others: at the highest dose activity change, negative = inhibition, most hits filed as inhibitors;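 also: potency is read from the fitted curve at half-maximal effect; plate controls were vehicle for no effect and positive control for full effect; nearly all actives have a fitted effect of over 50% in size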
EPAC2 agonist – activates human EPAC2 exchange factor; Q8WZA2; EPAC2 activation, biochemical qHTS; response scale: 100% = 6.5 mM cAMP response; Potency, µM (highest dose often 154 µM), for inactives: at the highest dose activation, actives largely listed as activators; hit rate 0.079% among 360,000; AID 720711; also: potency is read from the fitted curve at half-maximal effect; nearly all actives have a fitted effect of over 50% in size
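EPAC2 (100 nM) mixed with Rap1B loaded with BODIPY-GDP (250 nM) plus 50 uM unlabeled GDP; compounds pinned in, 5 min RT, then read every 5 min for 30 min (ex 480, em 540 nm). Normalized to cAMP control.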
USP1 inh – inhibitors of human USP1/UAF1 deubiquitinase. O94782. recombinant USP1/UAF1, Ub-Rhodamine cleavage fluorescence. Potency, µM (highest dose often 57.1 µM), without a hit: at the top dose activity change, negative = inhibition, actives largely listed as inhibitors. hit rate 0.23% among 390,000; also: potency is read from the fitted curve at half-maximal effect; % is scaled to controls: 0 for no effect and ±100 for the full control effect; nearly all actives have a fitted effect of over 60% in size
Target sequence (O94782 whole entry, looked up): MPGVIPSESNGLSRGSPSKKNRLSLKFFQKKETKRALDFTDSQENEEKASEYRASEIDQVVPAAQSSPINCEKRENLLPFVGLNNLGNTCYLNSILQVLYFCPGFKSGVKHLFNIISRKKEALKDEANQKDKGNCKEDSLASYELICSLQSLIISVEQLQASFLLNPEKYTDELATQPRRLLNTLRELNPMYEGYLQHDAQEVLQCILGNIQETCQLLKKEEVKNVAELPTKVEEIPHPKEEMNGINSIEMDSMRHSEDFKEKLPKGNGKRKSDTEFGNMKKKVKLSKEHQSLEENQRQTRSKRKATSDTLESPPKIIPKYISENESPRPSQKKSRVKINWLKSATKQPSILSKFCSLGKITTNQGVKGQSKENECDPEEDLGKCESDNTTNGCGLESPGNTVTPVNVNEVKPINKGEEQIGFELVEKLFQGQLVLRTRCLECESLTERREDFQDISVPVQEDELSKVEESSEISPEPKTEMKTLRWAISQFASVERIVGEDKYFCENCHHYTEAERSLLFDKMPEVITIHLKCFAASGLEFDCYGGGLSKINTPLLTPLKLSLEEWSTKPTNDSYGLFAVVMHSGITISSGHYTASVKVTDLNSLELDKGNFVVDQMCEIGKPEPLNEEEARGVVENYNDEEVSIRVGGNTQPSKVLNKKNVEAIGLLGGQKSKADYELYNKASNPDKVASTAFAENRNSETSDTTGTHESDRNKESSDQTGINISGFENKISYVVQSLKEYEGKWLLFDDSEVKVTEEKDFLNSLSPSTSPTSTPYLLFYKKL
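High-throughput fluorogenic screen: 1nM USP1/UAF1 complex, Ub-Rho substrate 150nM final, 50mM HEPES pH 7.8 with 0.5mM EDTA, 0.1 mg/ml BSA, 1mM TCEP and 0.01% Tween-20.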
EPAC1 ag – EPAC1 (human) agonism; O95398; EPAC1 agonist qHTS, biochemical assay; response scale: 100% = response to 6.5 mM cAMP; Potency, µM (top dose mostly 154 µM), for inactives: at the top dose activation, actives largely listed as activators; hit rate 0.073% among 360,000; also: potency is read from the fitted curve at half-maximal effect; nearly all actives have a fitted effect of over 60% in size
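Compounds were pinned as a concentration titration into mixtures of EPAC1 (100 nM), BODIPY-GDP-loaded Rap1B (250 nM) and GDP (50 uM). After 5 min at room temperature, fluorescence was followed for 30 min; activity was scaled to 6.5 mM cAMP.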
EPAC2 antagonist – blocks human EPAC2 exchange factor; Q8WZA2; EPAC2 GEF exchange of Rap1B-BODIPY-GDP, fluorescence; Potency, µM (top dose mostly 114 µM), without a hit: at the highest dose activity, negative = inhibition, hits mostly inhibitors; hit rate 0.18% among 360,000; also: potency is read from the fitted curve at half-maximal effect; % is scaled to controls: 0 for no effect and ±100 for the full control effect; nearly all actives have a fitted effect of over 45% in size
* marks the source's active call; other numbers are inactive results; [ ] = remark or other dose. Most compounds without a hit are left out; they make up all but 0.87% or so of the library. Unless noted, calls follow the shape of the dose curve; as a rule, active = well fitted curve in the direction sought with a large enough effect; inconclusive = small, poorly fitted or top-dose-only effect, or another doubt; inactive = no such curve, though single readings can be large; an effect the other way counts as inactive or inconclusive.

What do the screens show for `COc1ccc(/C=C2\CCCc3c2nc2ccccc2c3C(=O)O)cc1OC`?
FBPA coupling cs: -33*

What do the screens show for `CCOC(=O)N1CCN(c2cc(NCCC(=O)O)c3c4c(onc24)-c2ccccc2C3=O)CC1`?
FBPA coupling cs: -54*; EPAC1 antagonist: 16%; EPAC2 agonist: 11%; USP1 inh: 14µM*; EPAC1 ag: 1%; EPAC2 antagonist: -17%

Results for CCOc1ccccc1C(=O)NCC(=O)NCCCc1ccccc1 ?
FBPA coupling cs: 1; EPAC1 antagonist: -23%; EPAC2 agonist: 7%; USP1 inh: -9%; EPAC1 ag: -4%; EPAC2 antagonist: 6%

Results for O=c1cc2oc3cc(O)c(O)cc3c(-c3ccccc3O)c-2cc1O ?
FBPA coupling cs: -24; EPAC1 antagonist: inconclusive; EPAC2 agonist: 2%; USP1 inh: inconclusive; EPAC1 ag: 3%; EPAC2 antagonist: 12%

How did COc1ccc(C2=C(N)c3ccccc3C2=O)cc1 do in these assays?
FBPA coupling cs: 4; EPAC1 antagonist: -6%; EPAC2 agonist: -5%; USP1 inh: -18%; EPAC1 ag: -2%; EPAC2 antagonist: -2%

Results for Cc1cc(O)c(-c2cc(O)c(C)cc2O)cc1O ?
FBPA coupling cs: -50*; EPAC1 antagonist: -9%; EPAC2 agonist: 4%; USP1 inh: -22%; EPAC1 ag: 7%; EPAC2 antagonist: 2%

How did NC1=C(Br)C(=O)c2ncccc2C1=O do in these assays?
EPAC1 antagonist: inconclusive; EPAC2 agonist: 13%; USP1 inh: 4.5µM*; EPAC1 ag: -1%; EPAC2 antagonist: inconclusive

Results for CCOC(=O)c1ccccc1-c1csc(NS(=O)(=O)c2ccc(Cl)cc2)n1 ?
FBPA coupling cs: 19; EPAC1 antagonist: 79µM*; EPAC2 agonist: 8%; USP1 inh: -12%; EPAC1 ag: -1%; EPAC2 antagonist: -6%

How did O=C(N/N=C/c1ccc(O)c(Br)c1)c1cc2c(ccc3ccccc32)o1 do in these assays?
EPAC1 antagonist: 1%; EPAC2 agonist: 6%; USP1 inh: -5%; EPAC1 ag: 5%; EPAC2 antagonist: -5%

Results for Oc1ccccc1C=NNC(=S)NN=Cc1ccccc1O ?
EPAC1 antagonist: 79µM*; EPAC2 agonist: 12%; USP1 inh: -10%; EPAC1 ag: 9%; EPAC2 antagonist: 4%

What do the screens show for `CC(=O)c1ccc(Oc2ncnc3c2oc2ccccc23)cc1`?
USP1 inh: 6%

Results for N#Cc1c(C(F)(F)F)cc(-c2ccc(Cl)cc2)[nH]c1=O ?
FBPA coupling cs: 7; EPAC1 antagonist: 40µM*; EPAC2 agonist: -2%; USP1 inh: -17%; EPAC1 ag: -15%; EPAC2 antagonist: -9%

How did Cc1ccc(CN2CCS(=O)(=O)CC2)cc1 do in these assays?
FBPA coupling cs: 1; EPAC1 antagonist: 10%; EPAC2 agonist: -16%; USP1 inh: -8%; EPAC1 ag: -6%; EPAC2 antagonist: -5%

How did O/C(=C\c1ccc2ccccc2n1)c1ccc(O)cc1O do in these assays?
FBPA coupling cs: 2; EPAC1 antagonist: 6%; EPAC2 agonist: 10%; USP1 inh: 28µM*; EPAC1 ag: 2%; EPAC2 antagonist: 52%

How did O=C(Nc1ccc(Cl)c(Cl)c1)O/N=C/c1ccncc1 do in these assays?
FBPA coupling cs: -12; EPAC1 antagonist: 7%; EPAC2 agonist: -1%; USP1 inh: -18%; EPAC1 ag: 4%; EPAC2 antagonist: 0%

How did O=C(Nc1ccc(Cl)cc1N1CCOCC1)C1CCCCC1 do in these assays?
FBPA coupling cs: 3; EPAC1 antagonist: -30%; EPAC2 agonist: 1%; USP1 inh: -17%; EPAC1 ag: -1%; EPAC2 antagonist: -7%

Assay outcomes from PubChem BioAssay.
